Consider 31 compounds from PubChem BioAssay (NCATS).

Results filed as inconclusive are left out. A number with no mark means an inactive call. The source made the active and inactive calls. Unless noted, calls come from the whole dose curve; as a rule, active = well fitted inhibition curve with a large enough effect; inconclusive = small, poorly fitted or top-dose-only effect; inactive = no such curve, though single readings can be large or run the other way.

In assay [1] the target is Cytochrome P450 2C9 (Homo sapiens) (UniProt P11712). The experiment in a line: qHTS Assay for Inhibitors and Substrates of Cytochrome P450 2C9 (AID 883). For activity change, negative = inhibition: % is set by controls: 0 for no effect and ±100 for the full control effect. Note: nearly all actives have a fitted effect of over 60% in size. Note: potency is the fitted concentration of half-maximal effect. Summed up:
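CYP2C9 deoxyluciferin hydroxylation, 37C, 60 min with NADPH regeneration; 10nM enzyme, 100uM Luciferin-H (KM). Glo detection reagent stopped reaction; luminescence normalized to sulphaphenazole (57uM) full inhibition.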
Background: In qHTS, concentration-response curves come from the screen itself.

In assay [2] the target is Cytochrome P450 2D6 (Homo sapiens) (UniProt P10635). The experiment in a line: qHTS Assay for Inhibitors and Substrates of Cytochrome P450 2D6 (AID 891).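 For activity change, negative = inhibition: luciferin methyl ether substrate demethylated by CYP2D6 with NADPH regeneration; % is set by controls: 0 for no effect and ±100 for the full control effect.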 Note: nearly all actives have a fitted effect of over 60% in size. Note: potency is the fitted concentration of half-maximal effect. In a few lines:
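Human CYP2D6 (5 nM) with 30 uM Luciferin-ME EGE (at Km) in 100 mM KPO4, compound preincubated 10 min, then NADPH regeneration system for 60 min at room temperature. Luciferin read by luminescence; normalized to 1.43 uM quinidine.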

Assay [3] deals with Cytochrome P450 3A4 (Homo sapiens) (UniProt P08684). As to the kind of experiment: qHTS Assay for Inhibitors and Substrates of Cytochrome P450 3A4 (AID 884). For activity change, negative = inhibition: series mostly up to about 57 µM; % is set by controls: 0 for no effect and ±100 for the full control effect. Note: nearly all actives have a fitted effect of over 50% in size. Note: potency is the fitted concentration of half-maximal effect. Summed up:
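20 nM human CYP3A4 with 25 uM Luciferin-PPXE (at KM) in 200 mM KPO4, preincubated 10 min with compound; NADPH regeneration started a 60 min RT reaction. Luciferin detected by luminescence, normalized to 57 uM ketoconazole as full inhibition.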

Assay [4] in a line: qHTS Assay for Identification of Small Molecule Antagonists for NFkB Signaling Pathway (AID 895; active = well fitted inhibition curve with a large enough effect in the signal ratio, with a control signal flat, not every such curve was filed as active; the % refers to the signal ratio; note: % is set by controls: 0 for no effect and ±100 for the full control effect). In a few lines: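 NFkB-bla ME-180 cervical carcinoma cells with beta-lactamase reporter under NFkB response element; compounds added, then TNF alpha at 10 pM final (EC50), 5 h at 37 C. LiveBLAzer substrate 2 h, room temperature; emission 460/530 nm at 405 nm excitation.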
In assay [5] the target is Muscarinic acetylcholine receptor M1 (Rattus norvegicus) (UniProt P08482). The experiment in a line: qHTS Assay for Antagonists of Acetylcholine Muscarinic M1 Receptor: Kinetic Measurement of Intracellular Calcium Response (AID 943).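 For activity change, negative = inhibition: Fluo-4 calcium signal as peak divided by basal fluorescence over 4 min; series mostly up to about 35 µM.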 Note: nearly all actives have a fitted effect of over 75% in size. Note: potency is the fitted concentration of half-maximal effect. Summed up:
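CHO cells stably expressing rat M1 were loaded with no-wash Fluo-4 dye for 1 h at 37C, pre-incubated 10 min with compound, then challenged with EC80 carbachol (100 nM final); kinetic calcium read 4 min, peak/basal ratio.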

The nature of assay [6]: qHTS Assay for Identification of Small Molecule Agonists for Hypoxia Response Element Signaling Pathway (AID 914; active = well fitted activation curve with a large enough effect in the signal ratio, with a control signal flat, not every such curve was filed as active; the % refers to the signal ratio; note: % of control where 0% means no effect). Conditions: ME-180 (cervical carcinoma) HRE-bla reporter, beta-lactamase ratio, CoCl2, 17 h; active compounds read high. In a few lines:
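AC50 values come from titration-series %Activity, taken as the 460/530nm ratio of CCF4 fluorescence (excitation 405nm). CellSensor HRE-bla ME-180 cells were treated 17 hours at 37 C with compound plus an EC50 level of CoCl2.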

Cytochrome P450 3A4 (Homo sapiens), sequence (P08684 whole entry, looked up): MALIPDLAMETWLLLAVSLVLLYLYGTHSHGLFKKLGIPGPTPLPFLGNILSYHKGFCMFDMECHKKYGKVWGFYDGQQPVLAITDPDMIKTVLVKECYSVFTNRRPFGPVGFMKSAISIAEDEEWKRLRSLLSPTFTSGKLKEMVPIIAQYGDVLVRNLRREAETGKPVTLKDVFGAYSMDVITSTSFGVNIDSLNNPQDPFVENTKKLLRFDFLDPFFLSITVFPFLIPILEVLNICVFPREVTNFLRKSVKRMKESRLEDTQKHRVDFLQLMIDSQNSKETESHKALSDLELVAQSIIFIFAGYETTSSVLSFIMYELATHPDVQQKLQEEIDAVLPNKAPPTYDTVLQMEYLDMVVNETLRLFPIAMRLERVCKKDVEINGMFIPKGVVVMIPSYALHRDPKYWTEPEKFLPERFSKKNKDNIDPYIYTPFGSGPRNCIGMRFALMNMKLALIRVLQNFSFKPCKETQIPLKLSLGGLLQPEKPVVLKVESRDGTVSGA
Muscarinic acetylcholine receptor M1 (Rattus norvegicus), sequence (P08482 whole entry, looked up): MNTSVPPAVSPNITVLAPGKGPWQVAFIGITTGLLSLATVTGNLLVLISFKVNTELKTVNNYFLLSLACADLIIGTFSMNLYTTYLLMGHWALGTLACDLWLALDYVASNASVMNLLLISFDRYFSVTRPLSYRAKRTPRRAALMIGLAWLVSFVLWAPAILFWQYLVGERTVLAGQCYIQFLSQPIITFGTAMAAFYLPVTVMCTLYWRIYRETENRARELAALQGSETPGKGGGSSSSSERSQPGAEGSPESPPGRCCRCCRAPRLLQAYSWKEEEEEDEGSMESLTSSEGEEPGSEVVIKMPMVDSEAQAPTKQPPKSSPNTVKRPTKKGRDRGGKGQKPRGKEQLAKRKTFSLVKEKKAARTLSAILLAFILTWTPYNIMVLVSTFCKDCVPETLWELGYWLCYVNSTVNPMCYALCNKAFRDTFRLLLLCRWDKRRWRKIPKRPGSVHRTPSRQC
Cytochrome P450 2C9 (Homo sapiens), sequence (P11712 whole entry, looked up): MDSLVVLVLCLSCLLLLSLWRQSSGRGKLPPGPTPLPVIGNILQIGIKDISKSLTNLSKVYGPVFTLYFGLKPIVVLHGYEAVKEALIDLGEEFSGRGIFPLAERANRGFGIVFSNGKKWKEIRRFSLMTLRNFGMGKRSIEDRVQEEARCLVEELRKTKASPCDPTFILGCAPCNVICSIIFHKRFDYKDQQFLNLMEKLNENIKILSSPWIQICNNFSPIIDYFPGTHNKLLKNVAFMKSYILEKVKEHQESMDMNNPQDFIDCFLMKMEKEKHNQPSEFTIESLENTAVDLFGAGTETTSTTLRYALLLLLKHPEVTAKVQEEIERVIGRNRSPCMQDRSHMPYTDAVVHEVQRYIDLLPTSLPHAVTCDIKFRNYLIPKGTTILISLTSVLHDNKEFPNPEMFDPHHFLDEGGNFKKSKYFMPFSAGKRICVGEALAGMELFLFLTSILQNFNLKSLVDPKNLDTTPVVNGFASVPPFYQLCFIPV
Cytochrome P450 2D6 (Homo sapiens), sequence (P10635 whole entry, looked up): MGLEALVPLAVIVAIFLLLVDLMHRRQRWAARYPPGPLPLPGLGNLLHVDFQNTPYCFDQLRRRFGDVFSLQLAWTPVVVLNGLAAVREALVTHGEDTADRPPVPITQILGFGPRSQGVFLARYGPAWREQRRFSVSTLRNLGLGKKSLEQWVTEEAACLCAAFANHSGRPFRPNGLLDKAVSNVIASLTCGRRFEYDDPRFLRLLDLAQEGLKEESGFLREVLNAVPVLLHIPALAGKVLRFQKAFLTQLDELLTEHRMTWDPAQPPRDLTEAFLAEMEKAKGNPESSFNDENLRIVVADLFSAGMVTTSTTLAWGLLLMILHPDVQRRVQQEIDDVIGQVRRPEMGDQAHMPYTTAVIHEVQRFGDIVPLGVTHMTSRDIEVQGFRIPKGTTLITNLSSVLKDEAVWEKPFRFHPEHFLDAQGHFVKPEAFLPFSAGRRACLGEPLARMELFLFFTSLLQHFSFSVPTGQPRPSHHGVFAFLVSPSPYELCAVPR

Take `O=C(O)c1cc[c]([Hg][S]c2ncnc3nc[nH]c23)cc1`: the Potency in assay [1] was 1260 nM (active).

On to `Cc1ccc(NC(=[OH+])c2cc3ccccc3cc2O)c(C)c1.Cc1ccc(NC(=[OH+])c2cc3ccccc3cc2O)c(C)c1.[Ni]`, for which the Potency in assay [1] is 3160 nM (active).

As to `CCc1ccc(CCN2CCCCC2)nc1`, the Potency in assay [2] was 1580 nM (active).

`CCNC(C)(C)[C@@H](SS)c1ccc(Br)cc1`: in assay [2], the Potency was 2000 nM (active).

With `COC1=C(C)C(=O)c2c(c(COC(N)=O)c3n2C[C@@H]2[C@@H]3N2C)C1=O` (stereo partly specified), in assay [2], the Potency is 1580 nM (active).

Regarding `NNc1c(C(N)=O)c2c(N)ncnc2n1[C@@H]1O[C@H](CO)[C@@H](O)[C@@H]1O`, in assay [1], the activity change, negative = inhibition is -2.73% [at 11.4 µM]. Also, the Potency entry in assay [2] was “inactive”.

`CSC([N-]/N=C/c1cccc(C)n1)=[S]=[Cu].CS[C@H]([S-])[N-]/N=C/c1cccc(C)n1`: the Potency in assay [1] is 251 nM (active); in assay [3], 3980 nM (active).

On to `C=C[C@@H]1CN2CC[C@H]1C[C@H]2[C@H](O)c1ccnc2ccccc12`, for which the Potency in assay [2] is 3980 nM (active).

For the compound `O=C(O)CN1CCN(CC(=O)O)CC(=O)[O][Hg][O]C(=O)C1`, the Potency in assay [1] was 1260 nM (active); in assay [2] it was 3160 nM (active).

On to `C[N+]1(C)CCc2cc3c(cc2[C@@H]1[C@@H]1OC(=O)c2c1ccc1c2OCO1)OCO3`, for which the Potency entry in assay [4] is “inactive”.

As to `NC[C@H](O)c1cc(O)c(O)cc1F`, the Potency entry in assay [4] was “inactive”.

On to `CC(C)[C@@]1(NC(=O)[C@@H]2C=C3c4cccc5[nH]cc(c45)C[C@@H]3N(C)C2)O[C@]2(O)[C@H]3CCCN3C(=O)[C@H](Cc3ccccc3)N2C1=O`, for which the Potency entry in assay [2] was “inactive”.

As to `c1ccc2c(c1)Sc1ccccc1N2C[C@H]1CN2CCC1CC2`, the Potency in assay [2] is 398 nM (active).

`C[C@@H]1O[C@H]1P(=O)(O)O`: the Potency result in assay [1] and in assay [5] was “inactive” in each case.

In the case of `O=C(O)[C@H]1[C@H](C(=O)O)[C@H]2CC[C@@H]1O2`, the Potency result in assay [5] is “inactive”.

As for `COc1ccc2c3c1O[C@@H]1C(=O)CC[C@@]4(O)[C@@H](C2)N(CC2CC2)CC[C@]314`, in assay [2], the Potency was 5010 nM (active). In addition, the Potency entry in assay [4] is “inactive”.

`CC(=O)[C@@H]1CC[C@H]2[C@H]3CC[C@H]4C[C@@H](O)CC[C@]4(C)[C@@H]3CC[C@]12C`: the Potency in assay [1] is 2000 nM (active).

For the compound `N[C@H](Cn1oc(=O)[nH]c1=O)C(=O)O`, the Potency result in assay [1] and in assay [2] was “inactive” throughout.

As for `C[C@@]12CC[C@H]3[C@@H](CCC4=C(O)C(=O)CC[C@]43C)[C@H]1CCC2=O`, the Potency entry in assay [4] is “inactive”.

For `CC(=O)OC1=CC2=CC[C@H]3[C@H]4CCC(=O)[C@@]4(C)CC(=O)[C@]3(S)[C@]2(C)CC1`, the activation in assay [6] was -4.78%.

Regarding `C#CCN[C@@H](C)Cc1ccccc1`, the Potency result in assay [3] and in assay [5] was “inactive” throughout.

As for `CCNC(=O)[C@@H]1O[C@@H](n2cnc3c(N)ncnc32)[C@@H](O)[C@H]1O`, the Potency entry in assay [4] and in assay [5] was “inactive” in each case.

In the case of `C[C@H](Br)CN(C[C@H](C)Br)c1ccc2c(c1)Cc1ccccc1-2`, in assay [1], the Potency was 3160 nM (active). In assay [2], the Potency entry is “inactive”.

For `C[C@@H]1Cc2cc3c(cc2C(c2ccc(N)cc2)=NN1)OCO3`, in assay [3], the Potency was 2510 nM (active).

Turning to `N[C@H](Cn1ccc(=O)[nH]c1=O)C(=O)O`, in assay [2], the Potency is 3980 nM (active). Further, the Potency result in assay [4] and in assay [5] was “inactive” each time. For the same compound, the activation in assay [6] is 10.5%.

As for `C[C@@]12CC[C@H]3[C@@H](CC=C4C[C@H](OS(=O)(=O)O)CC[C@]43C)[C@H]1CCC2=O`, the Potency entry in assay [4] and in assay [5] was “inactive” each time.

As to `CC(C)C[C@H](NP(=O)(O)O[C@@H]1O[C@@H](C)[C@@H](O)[C@@H](O)[C@H]1O)C(=O)N[C@@H](Cc1c[nH]c2ccccc12)C(=O)O`, the Potency result in assay [4] and in assay [5] was “inactive” throughout.

`Oc1ccc2c3c1O[C@@H]1c4[nH]c5c(c4C[C@@]4(O)[C@@H](C2)N(CC2CC2)CC[C@]314)C[C@]1(O)[C@@H]2Cc3ccc(O)c4c3[C@@]1(CCN2CC1CC1)[C@H]5O4`: the Potency result in assay [4] and in assay [5] was “inactive” each time.

As for `CC(C)N[C@@H](C)Cc1ccc(I)cc1`, the Potency in assay [5] is 8910 nM (active).

As to `C[C@]12CC[C@@H]3[C@H](CCC4=CC(=O)CC[C@]43C)[C@]1(O)CC[C@@]2(O)C(=O)CO`, the activation in assay [6] is 7.15%.

In the case of `NC(=O)CN1C[C@@H](O)CC1=O`, the activation in assay [6] is 9.85%.
